Screens (PubChem BioAssay)
Only a selection was taken, and hits are over-represented in it overall.
Sfp inh = Sfp phosphopantetheinyl transferase inhibition. Q9F4F7. Biochemical Sfp PPTase activity, qHTS. Potency, µM, without a hit: largest response in the series, negative = inhibition, usual class: inhibitors. 310,000 tested, 3.5% active. AID 1490;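 further: the enzyme is Sfp with the accession as filed and its product quenches rhodamine fluorescence; 0% = enzyme reaction without inhibitor and -100% = no enzyme wells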
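Sfp 15 nM + cpd, 15 min RT; start w/ rhodamine-CoA 5 uM, BHQ-2-YbbR 12.5 uM (final); 50 mM Hepes pH 7.6, 10 mM MgCl2, 0.01% NP-40, 0.01% BSA; read 525/598 nm at 0 and 30 min.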
VDR inh = inhibitors of human vitamin D receptor. P11473. VDR-SRC2-3 peptide fluorescence polarization, 2 h. Potency, µM, without a hit: max response, negative = inhibition, actives largely listed as inhibitors. 400,000 tested, 0.93% active. AID 504847; further: on the % scale 0 is the no-effect control and ±100 the full control effect
Target sequence (P11473 whole entry, looked up): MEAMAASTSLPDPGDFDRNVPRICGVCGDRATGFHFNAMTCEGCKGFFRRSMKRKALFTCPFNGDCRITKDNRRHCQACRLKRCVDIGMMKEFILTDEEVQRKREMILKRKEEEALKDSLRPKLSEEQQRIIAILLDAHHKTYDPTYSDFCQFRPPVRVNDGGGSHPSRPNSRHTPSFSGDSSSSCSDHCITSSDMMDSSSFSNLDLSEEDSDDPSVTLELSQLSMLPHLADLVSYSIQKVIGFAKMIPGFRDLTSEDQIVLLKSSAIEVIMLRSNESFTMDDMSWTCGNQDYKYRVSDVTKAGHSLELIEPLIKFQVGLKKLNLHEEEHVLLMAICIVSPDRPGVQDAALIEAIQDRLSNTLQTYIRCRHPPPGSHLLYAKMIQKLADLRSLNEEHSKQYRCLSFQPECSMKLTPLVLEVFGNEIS
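Fluorescence polarization assay of small-molecule disruption of VDR binding to coregulator peptide SRC2-3. Compounds and controls pin-transferred, then read after 2 h incubation at ambient room temperature.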
12-LOX inh = ALOX12 (human) lipoxygenase inhibition; purified 12hLO, xylenol orange hydroperoxide absorbance; P18054; Potency, µM (top dose mostly 108 µM), inactives show at the top dose activity change, negative = inhibition, actives largely listed as inhibitors; 580,000 tested, 1.1% active; further: on the % scale 0 is the no-effect control and ±100 the full control effect
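Purified human 12hLO at 150 nM in 25 mM Hepes, 0.01% Triton X-100, pH 7.0, preincubated 15 min at room temperature with compound. Reaction started with 40 uM arachidonic acid, 30 min at room temperature. Hydroperoxide measured by Fe-xylenol orange, 573/405 nm absorbance ratio.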
Glioma ERSR ind = induces the endoplasmic reticulum stress response in human glioma cells; 420,000 tested, 0.02% active; U87-MG GRP78 promoter luciferase reporter, 16 h; Potency, µM, for the others: top-dose activation, actives largely listed as activators; further: series mostly up to about 76 µM; % of control where 0% means no effect; nearly all actives have a fitted effect of over 35% in size
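ERSR induction read as luciferase luminescence (Bright-Glo, 10 min at room temperature) in stably transfected human U87-MG glioma cells exposed to compounds for 16 h, using GRP78 as sensor.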
G9a inh = inhibitors of human histone lysine methyltransferase G9a; Q96KQ7; G9a H3K9 monomethylation, AlphaScreen, 2 h; Potency, µM (highest dose often 102 µM), for inactives: top-dose activity, negative = inhibition, most hits filed as inhibitors; 350,000 tested, 8.8% active; AID 504332; further: on the % scale 0 is the no-effect control and ±100 the full control effect; nearly all actives have a fitted effect of over 75% in size
Target sequence (Q96KQ7 913-1193 limits assumed): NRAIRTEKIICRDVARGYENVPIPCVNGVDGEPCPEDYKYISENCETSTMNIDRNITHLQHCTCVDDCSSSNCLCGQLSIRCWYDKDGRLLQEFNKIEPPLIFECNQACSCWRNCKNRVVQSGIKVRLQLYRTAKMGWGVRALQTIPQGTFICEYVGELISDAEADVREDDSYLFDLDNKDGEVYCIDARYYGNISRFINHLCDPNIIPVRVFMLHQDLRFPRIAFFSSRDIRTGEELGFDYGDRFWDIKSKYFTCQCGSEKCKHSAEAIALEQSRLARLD
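AlphaScreen read-out: biotin-H3K9 peptide (500 nM) methylation by 20 nM enzyme with 20 uM SAM, 2 h at room temperature after 15 min compound preincubation; anti-monomethyl H3K9 antibody plus donor/acceptor beads, 10 min dark.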
The depositor's hits bear a star; ? = inconclusive; nt = not tested or not shown; [ ] = remark or other dose. The call rests on the fitted dose curve; in most records, active means well fitted curve in the direction sought with a large enough effect; inconclusive means small, poorly fitted or top-dose-only effect, or another doubt; inactive means no such curve, though single readings can be large; an effect the other way counts as inactive or inconclusive. Potency means the concentration at half of the fitted maximal effect.

SMILES | Sfp inh | VDR inh | 12-LOX inh | Glioma ERSR ind | G9a inh
CC1CCCC(NC(=O)COC(=O)Cc2cn3ccsc3n2)C1C (configuration not stated) | -12.7% | -4.0% | ? | 3.9% | 50.1µM*
Cn1c(C(=O)Nc2ccc(Cl)cc2)cc2cc(Cl)ccc21 | 13.3% | ? | 17.8µM* | -0.5% | 45.3%
O=C(CCN1CCCCC1)c1ccccc1 | 2.4% | -9.6% | -5.6% | -5.0% | ?
CC(=O)NC1(C#N)CCCCC1 | nt | nt | 13.8% | nt | nt
Cc1nc(CNC(=O)N(C)Cc2ccc3c(c2)OCO3)cs1 | nt | nt | 30.2% | nt | nt
COC(=O)c1nc(NC(C)=O)n[nH]1 | 0.3% | nt | nt | nt | 15.8µM*
CN(C)C(=S)c1ccccc1 | 20µM* | ? | ? | -3.1% | 10µM*
COC(=O)C1=C(C)OC(n2cccc2)=C(C#N)C1c1cccc(OC)c1OC (configuration not stated) | nt | nt | 3.5% | nt | nt
O=C(C1CCN(C2CCN(C/C=C/c3ccccc3)CC2)CC1)N1CCOCC1 | 16.9% | 7.3% | 48.5% | -5.7% | 2.0%
Cc1ccc(CCCOC(=O)C[N+]2(C)CCOCC2)cc1 | ? | -15.3% | ? | -2.6% | 10µM*
Cc1ccccc1NC(=O)Cc1nc(COC(=O)c2ccccn2)cs1 | nt | -11.5% | ? | -4.2% | 50.1µM*
N#Cc1nc(-c2cccs2)oc1N1CCN(c2ccccc2)CC1 | 15.4% | -11.1% | 20.9% | -4.2% | 8.91µM*
CC(OC(=O)CCc1nc2ccccc2[nH]c1=O)C(=O)c1ccccc1 (configuration not stated) | 8.7% | 2.1% | 0.0% | -3.0% | 79.4µM*
Cc1ccccc1OCCn1c(=S)[nH]c2c(N)ncnc21 | -28.5% | -27.5% | ? | -1.6% | 1.78µM*
Cc1nnc(SC2CC(=O)N(c3ccccc3)C2=O)s1 (configuration not stated) | 35.5µM* | 14.9% | 99.2% | -15.4% | 8.91µM*
CCCN(CC(=O)Nc1ccccc1OC)C(=O)c1cc(-c2cccs2)nn1-c1ccccc1 | nt | -16.6% | ? | -5.2% | 44.7µM*
COc1ccc(C(=O)Nc2cc3c(cc2C(=O)c2ccc(C)cc2)OCCO3)cc1 | nt | nt | -4.3% | nt | nt
COc1ccc(NC(=O)CC(C)NCCCN2CCCC2=O)cc1 (configuration not stated) | ? | 3.2% | -15.6% | 3.9% | 56.2µM*
O=C(Nc1ccccc1Cc1ccccc1)C1CC(=O)N(c2ccc3c(c2)OCCO3)C1 (configuration not stated) | -15.7% | 15.5% | ? | 2.5% | 3.55µM*
Cc1cc(=O)oc2c(C)c(OCC(=O)NCc3ccc(S(N)(=O)=O)cc3)ccc12 | nt | nt | -0.5% | nt | nt
Cc1c([N+](=O)[O-])cc(C(=O)Oc2cccc(C(=S)N3CCOCC3)c2)cc1[N+](=O)[O-] | 9.7% | -16.0% | -9.9% | 3.8% | 15.8µM*
CN1/C(=C\C(=O)Nc2ccc(Cl)cc2)C(C)(C)c2ccccc21 | 9.1% | 13.2% | -29.8% | -4.1% | ?
N#C/C(=C\c1ccccc1)C(=O)N(c1ccccn1)C1CCCCC1 | -4.2% | 25.1µM* | -16.3% | ? | 6.9%[59 µM]
O=C(Oc1ccc(/C=N/Nc2ccccc2)cc1)c1ccccc1 | -13.7% | 18.4% | ? | 4.5% | -5.4%[0.0925 µM]
Cc1ccccc1OCCNC(=O)c1cc(=O)c2ccccc2o1 | nt | nt | -2.2% | nt | nt
SMILES | Sfp inh | VDR inh | 12-LOX inh | Glioma ERSR ind | G9a inh
Cc1cccc(C(C)(C)C)c1OCCN1CCCC1 | -44.8% | 1.0% | ? | -4.1% | 25.1µM*
CCn1c(Cl)c(C=O)s/c1=N\S(=O)(=O)c1ccccc1 | ? | 3.16µM* | 0.0% | -18.2% | 44.7µM*
Cn1c(=S)[nH]c2c(c1=O)C(C)(C)Cc1ccccc1-2 | ? | -6.0% | 14.1µM* | 3.7% | -50.8%
COc1ccccc1NC(=O)c1c(NCc2ccc(C)o2)sc2c1CCC(C)C2 (configuration not stated) | nt | -18.5% | -32.1% | -1.1% | 8.91µM*
N#CC(=C1CCCC1)c1nc(-c2ccccc2O)cs1 | ? | -6.1% | nt | -2.2% | 35.5µM*
CCCCCC/C=N/NC(=O)Cc1cccc2ccccc12 | nt | nt | 35.5% | nt | nt
COC1C(=O)N(c2cccc(F)c2)C12CCN(C(=O)c1ccncc1)CC2 (configuration not stated) | nt | nt | 32.5% | nt | nt
CN(Cc1ccc(F)cc1)C(=O)c1n[nH]c(=O)c2ccccc12 | nt | nt | -5.0% | nt | nt
CCCCn1c(N)c(N(CCOC)C(=O)CSCc2ccc(C)cc2)c(=O)[nH]c1=O | nt | -3.7% | ? | 4.8% | 44.7µM*
Cc1noc(C)c1CN1CCC2(CC1)COCCN2C(=O)c1ccccc1 | nt | nt | 1.5%[176 µM] | nt | nt
CCCCNCC(O)(c1ccc(Cl)cc1)c1ccc(Cl)cc1 | 16.5% | -9.6% | -8.6% | -5.1% | 0.9%
CCCN(CC(F)(F)F)C(=O)CCCc1c[nH]c2ccccc12 | nt | nt | 3.0% | nt | nt
Nc1sc(-c2ccccc2)cc1C(=O)NCCc1ccc(Cl)cc1 | nt | nt | 39.8µM* | nt | nt
COc1ccccc1N1C(=O)N(C(C)=O)C2C1Nc1ccccc1N2C (configuration not stated) | -21.0% | 5.4% | -27.6% | -2.2% | 7.08µM*
COc1cc(C(=S)N2CCOCC2)ccc1OC(=O)c1ccc([N+](=O)[O-])cc1[N+](=O)[O-] | -23.4% | 0.4% | -10.6% | 1.2% | nt
Cc1[nH][nH]c(=O)c1C(c1c(C)[nH][nH]c1=O)c1cn(Cc2ccccc2Cl)c2ccccc12 | -11.0% | ? | ? | -4.4% | 14.1µM*
O=C(O)c1ccccc1C(=O)Nc1cc(C(F)(F)F)ccc1N1CCCC1 | -0.7% | 7.1% | 0.0% | -2.6% | -8.4%
COCC(=O)Nc1ncc(S(=O)(=O)c2ccc([N+](=O)[O-])cc2)s1 | 7.6% | -16.1% | -2.0% | -3.1% | 35.5µM*
CSc1nsc(N/N=C/c2ccc3c(c2)OCO3)c1C#N | 20.7% | -0.7% | ? | 6.2% | -22.6%
COc1cccc2sc(NNC(=O)C3COc4ccccc4O3)nc12 (configuration not stated) | 79.4µM* | 10.4% | -12.3% | -3.2% | ?
c1ccc(OCCN2CCOCC2)cc1 | -10.6% | -5.9% | 11.2% | -0.7% | -29.1%[2.33 µM]
O=C(Nc1nnc(COc2ccc(Cl)cc2)s1)C1CCCO1 (configuration not stated) | 12.6µM* | -8.8% | ? | -3.0% | ?
CC1=NN(C(=S)Nc2ccccc2)C(C)(C)C1 | ? | 12.6% | 10.6% | 0.5% | 31.6µM*
